PG9 Ab binder – binds the HIV-1 gp120 antibody PG9; AID 624416; 0.43% of 360,000 active; TR-FRET gp120-PG9 antibody binding; inhibition, % at 6.7 µM; in the data active means inhibition above about 8.5%
ABCB6 inh 2 – human ABCB6 transporter inhibition; Q9NP58; K562-ABCB6 porphyrin accumulation, flow cytometry, 1 h; hits give low values; fluorescence ratio to DMSO, % at 10 µM; 0.19% of 360,000 active;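 active means fluorescence ratio to DMSO below 75%, the collection mean minus 3 SD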;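 further: signal is porphyrin accumulated inside mitochondria; 100% equals median channel fluorescence of DMSO control wells; lower ratio means ABCB6 inhibition with less porphyrin fluorescence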
VLA-4 inh – inhibition in a human VLA-4 binding assay | VLA-4 expressing cells, ligand binding flow cytometry | inhibition, % (about 7 µM as worked out from the volumes in the protocol) | 0.2% of 330,000 active | AID 2557; in the data active means inhibition above about 50%
Target sequence (P13612 whole entry, looked up): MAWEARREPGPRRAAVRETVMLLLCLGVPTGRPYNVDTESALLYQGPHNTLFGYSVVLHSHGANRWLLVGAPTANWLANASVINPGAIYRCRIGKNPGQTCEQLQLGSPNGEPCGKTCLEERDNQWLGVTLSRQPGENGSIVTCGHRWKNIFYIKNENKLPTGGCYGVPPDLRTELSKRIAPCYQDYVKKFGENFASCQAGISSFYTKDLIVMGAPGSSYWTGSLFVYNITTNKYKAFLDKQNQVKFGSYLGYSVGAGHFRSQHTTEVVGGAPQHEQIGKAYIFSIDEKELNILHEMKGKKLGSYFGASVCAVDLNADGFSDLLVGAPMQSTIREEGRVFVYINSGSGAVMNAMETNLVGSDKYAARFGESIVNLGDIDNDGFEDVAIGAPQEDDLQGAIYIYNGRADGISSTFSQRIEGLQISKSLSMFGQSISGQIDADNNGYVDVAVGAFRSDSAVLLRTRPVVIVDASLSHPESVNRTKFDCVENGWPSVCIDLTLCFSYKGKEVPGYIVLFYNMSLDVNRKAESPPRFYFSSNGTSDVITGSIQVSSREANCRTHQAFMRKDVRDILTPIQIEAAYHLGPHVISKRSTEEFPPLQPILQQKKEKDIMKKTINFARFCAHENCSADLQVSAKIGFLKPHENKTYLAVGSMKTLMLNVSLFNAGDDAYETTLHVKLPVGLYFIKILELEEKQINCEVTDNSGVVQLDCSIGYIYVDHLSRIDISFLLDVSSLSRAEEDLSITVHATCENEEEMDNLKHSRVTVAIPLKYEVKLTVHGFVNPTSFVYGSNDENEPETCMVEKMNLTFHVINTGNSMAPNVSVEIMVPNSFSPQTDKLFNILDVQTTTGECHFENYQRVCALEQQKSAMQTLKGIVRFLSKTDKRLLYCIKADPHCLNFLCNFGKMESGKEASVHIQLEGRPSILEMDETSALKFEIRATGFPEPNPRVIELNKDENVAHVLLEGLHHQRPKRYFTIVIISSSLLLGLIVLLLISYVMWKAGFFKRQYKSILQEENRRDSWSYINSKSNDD
NR1D1 modulator – Rev-erb alpha (human) modulation | activity, % at 10 µM | Rev-erbα–FITC-DNA binding, fluorescence polarization, 90 min | AID 1259318 | 0.79% of 370,000 active;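 active means activity above about 14%, limit read from the data; passing the limit was not always enough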;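 further: 0% = DMSO wells with 35 nM protein and 100% = DMSO wells with 750 nM protein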
Granule exo inh – lytic granule exocytosis inhibition; TALL-104 LAMP-1 surface exposure, flow cytometry; cells stimulated with thapsigargin and PMA; inhibition, % at 10 µM; 0.66% of 360,000 active; AID 651702;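 active means inhibition above about 55%, limit read from the data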
* = called active by the depositor; · = no result shown. Compounds with a hit are over-represented: about 2% of the library has one in this group of screens.

SMILES	PG9 Ab binder	ABCB6 inh 2	VLA-4 inh	NR1D1 modulator	Granule exo inh
O=C1/C(=C/c2ccccc2O)SC(=S)N1Cc1cccnc1	-1	84	-5	-2	58*
CCc1cc(Cl)c(OC)c(C(=O)NC[C@H]2CCCN2CC)c1O	·	·	·	5	·
CCOc1ccc(-n2c(SCC(=O)Nc3ccc(S(=O)(=O)Nc4nccs4)cc3)nnc2-c2ccccc2)cc1	·	·	·	6	·
Cc1ccccc1-c1nc2ccccc2c(=O)n1/N=C/c1ccccc1[N+](=O)[O-]	-2	95	0	-2	67*
COc1ccccc1/C=C1/C(=O)N(c2ccccc2)N=C1C	-1	74*	10	3	-35
COc1ccc(NC(=O)/C(C#N)=C/c2ncc([N+](=O)[O-])n2C)c(OC)c1	0	108	-7	2	97*
COC(=O)c1ccccc1NC(=O)CN1CCN(c2ccccn2)CC1	-1	101	-15	0	-1
CCN(CC)C(=S)SSC(=S)N(CC)CC	-1	93	11	-7	64*
O=[N+]([O-])c1c(Nc2ccccc2O)cc(Cl)c2nonc12	-1	89	35	12	61*
CCN(CC)CCOC(=O)c1ccc(N/C=C(/C#N)c2nc(-c3ccc(OC)c(OC)c3)cs2)cc1	0	107	0	-20	64*
COc1ccc(Cn2ccc3ccc(-c4ccc5ccn(C(=O)C6CCC6)c5c4)cc32)cc1	·	·	·	15	·
CN1C(=O)N(C)c2ccc(C=O)c3cccc1c23	-3	96	7	8	-2
Cc1nc(S/C(=C/c2ccc(-c3ccc(Cl)cc3)o2)C(=O)O)n[nH]1	0	114	0	-4	69*
O=C(O)c1ccc(NC2=C/C(=N/S(=O)(=O)c3ccccc3)c3ccccc3C2=O)cc1	-19	111	·	-20	58*
O=C1C(=O)N(CCN2CCOCC2)C(c2ccncc2)/C1=C(/O)c1ccc2c(c1)OCO2 (stereo not drawn)	0	93	0	-8	-3
CCn1c2ccccc2c2cc(C=NNC(=O)c3ccoc3C)ccc21	·	·	·	6	·
COC(=O)[C@H](C)NC(=O)[C@@H]1CCCN1C(=O)CNP(=O)(OCc1ccccc1)OCc1ccccc1	·	·	·	-1	·
CC(C)c1nc(N(C)S(C)(=O)=O)nc(-c2ccc(F)cc2)c1/C=C/[C@H](O)C[C@@H](O)CC(=O)O	·	·	·	3	·
CCC[C@H]1[C@@H](OC(=O)NCc2ccccc2)CC[C@@]23CCCN2C(=O)CCC[C@@H]13	·	·	·	-3	·
Cc1cc(Cl)ccc1N=c1ssnc1Cl	2	102	6	6	8
Cc1ccc2sc(N(CCCN(C)C)C(=O)c3ccc(S(=O)(=O)N(C)C)cc3)nc2c1C	-2	98	-2	2	10
CCCCCCCCOC(=O)c1c(CSC(=N)N)n(C)c2cc(Br)c(OC(C)=O)cc12	-1	101	-2	2	72*
O=C1C(=O)c2c(C(=O)c3ccccc3)coc2-c2ccccc21	-7	98	-8	6	92*
COc1ccc2c(c1)CNC2CS(=O)(=O)NC1CCCC1 (stereo not drawn)	·	·	·	0	·
CCOc1ccc(/C=N/NC(=O)Cc2csc(Nc3cccc(C(F)(F)F)c3)n2)c(OCC)c1	0	108	-1	5	68*
SMILES	PG9 Ab binder	ABCB6 inh 2	VLA-4 inh	NR1D1 modulator	Granule exo inh
CC(C)C[C@@H](CN1CCCC1CN1C(=S)NC[C@@H]1Cc1ccc(O)cc1)N1C[C@H](Cc2ccc(O)cc2)N(CC2CCCCCC2)C1=S (stereo partly drawn)	-1	95	·	-3	56*
COc1cc(C2Oc3ccccc3C=C2[N+](=O)[O-])cc(OC)c1OC (stereo not drawn)	-2	103	·	-1	60*
CCN(CC)c1ccc(-c2nnc(SCC(=O)Nc3ccccc3C#N)n2-c2ccccc2)cc1	1	95	0	-3	88*
CCCCCCCCN1C(=O)[C@@H](CC(=O)N2CCOCC2)C[C@@]2(C(=O)OC)C1=C[C@H](COCc1ccccc1)O[C@@H]2C	·	·	·	3	·
O=C(/C=C/c1ccccc1)NCC(=O)N/N=C/c1ccco1	-3	100	7	2	76*
CC(C)(C)c1ccc(C(=O)c2c[nH]c(C(=O)NCc3cccnc3)c2)cc1	-3	96	5	1	2
CCN(c1c(C)n(C)n(-c2ccccc2)c1=O)S(C)(=O)=O	-1	94	5	0	-1
